Test results from PMC11006913.
Residue numbers refer to the chain shown, from its start.

Target: T1, PAX4 (Homo sapiens, UniProt O43316 9-242, R200Q)
T1 sequence: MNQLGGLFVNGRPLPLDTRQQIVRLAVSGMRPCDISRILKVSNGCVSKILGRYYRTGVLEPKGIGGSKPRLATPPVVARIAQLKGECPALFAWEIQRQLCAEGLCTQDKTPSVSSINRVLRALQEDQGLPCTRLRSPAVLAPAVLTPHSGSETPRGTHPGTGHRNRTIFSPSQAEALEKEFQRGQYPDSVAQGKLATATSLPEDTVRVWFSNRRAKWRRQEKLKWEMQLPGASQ
Assay: PBM; 200 nM protein, PBS
Conditions: dsDNA, one strand shown

Sequence | binding signal
AATTAGCT | 11.9 upbm affinity estimate (log intensity, higher = more binding, comparable within an allelic series)
ACGGCTGG | 9.48 upbm affinity estimate (log intensity, higher = more binding, comparable within an allelic series)
ACCCGGGC | 9.34 upbm affinity estimate (log intensity, higher = more binding, comparable within an allelic series)
CGGGCTCC | 9.02 upbm affinity estimate (log intensity, higher = more binding, comparable within an allelic series)

Target: SHOX (Homo sapiens, UniProt O15266 103-189, R173C)
Assay: PBM; 200 nM protein, PBS
Conditions: dsDNA, one strand shown

SHOX, sequence (O15266 103-189 R173C): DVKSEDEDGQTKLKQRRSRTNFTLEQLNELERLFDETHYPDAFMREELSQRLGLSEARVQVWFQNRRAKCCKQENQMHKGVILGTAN

Sequence | binding signal
AATTAGCT | 9.43 upbm affinity estimate (log intensity, higher = more binding, comparable within an allelic series)
CGGTCCAA | 7.18 upbm affinity estimate (log intensity, higher = more binding, comparable within an allelic series)
CTAATTGC | 9.34 upbm affinity estimate (log intensity, higher = more binding, comparable within an allelic series)
ACCAGCTG | 7.03 upbm affinity estimate (log intensity, higher = more binding, comparable within an allelic series)
ACGCGCAG | 7.17 upbm affinity estimate (log intensity, higher = more binding, comparable within an allelic series)
ACCCGGGC | 7.15 upbm affinity estimate (log intensity, higher = more binding, comparable within an allelic series)

Target: HOXA2 (Homo sapiens, UniProt O43364 129-215, R185K)
Assay: PBM; 200 nM protein, PBS
Conditions: dsDNA, one strand shown

HOXA2, sequence (O43364 129-215 R185K): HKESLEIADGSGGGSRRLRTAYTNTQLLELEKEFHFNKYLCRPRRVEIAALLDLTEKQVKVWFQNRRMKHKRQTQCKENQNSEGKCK

Sequence | binding signal
CTAATTGC | 13.5 upbm affinity estimate (log intensity, higher = more binding, comparable within an allelic series)
CGGGCTCC | 9.88 upbm affinity estimate (log intensity, higher = more binding, comparable within an allelic series)
CCAGGCCG | 10.2 upbm affinity estimate (log intensity, higher = more binding, comparable within an allelic series)
GCACTTAA | 12.3 upbm affinity estimate (log intensity, higher = more binding, comparable within an allelic series)

Target: ALX1 (Homo sapiens, UniProt Q15699 118-204, L144R)
Assay: PBM; 200 nM protein, PBS
Conditions: dsDNA, one strand shown

ALX1, sequence (Q15699 118-204 L144R): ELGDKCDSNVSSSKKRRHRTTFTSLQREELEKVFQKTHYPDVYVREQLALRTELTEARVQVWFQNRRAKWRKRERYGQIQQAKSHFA

Sequence | binding signal
AATTAGCT | 11.1 upbm affinity estimate (log intensity, higher = more binding, comparable within an allelic series)
CTTAAGTA | 8.85 upbm affinity estimate (log intensity, higher = more binding, comparable within an allelic series)
CTAATTGC | 11 upbm affinity estimate (log intensity, higher = more binding, comparable within an allelic series)
CCGGCGCG | 6.34 upbm affinity estimate (log intensity, higher = more binding, comparable within an allelic series)
CGAACGCC | 6.32 upbm affinity estimate (log intensity, higher = more binding, comparable within an allelic series)
CCACTTTA | 8.44 upbm affinity estimate (log intensity, higher = more binding, comparable within an allelic series)

Target: T2, PAX4 (Homo sapiens, UniProt O43316 9-242, F177V)
T2 sequence: T1 sequence with F169V, Q192R
Assay: PBM; 200 nM protein, PBS
Conditions: dsDNA, one strand shown

Sequence | binding signal
AATTAGCT | 10.4 upbm affinity estimate (log intensity, higher = more binding, comparable within an allelic series)
ACGGCTGG | 9.33 upbm affinity estimate (log intensity, higher = more binding, comparable within an allelic series)
ACCCGGGC | 9.22 upbm affinity estimate (log intensity, higher = more binding, comparable within an allelic series)
CGGGCTCC | 8.99 upbm affinity estimate (log intensity, higher = more binding, comparable within an allelic series)

Target: HOXA4 (Homo sapiens, UniProt Q00056 201-287)
Assay: PBM; 200 nM protein, PBS
Conditions: dsDNA, one strand shown

HOXA4, sequence (Q00056 201-287): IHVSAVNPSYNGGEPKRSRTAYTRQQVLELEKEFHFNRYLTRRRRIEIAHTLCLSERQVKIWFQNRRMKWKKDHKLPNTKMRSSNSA

Sequence | binding signal
CTAATTGC | 13.8 upbm affinity estimate (log intensity, higher = more binding, comparable within an allelic series)
CCGGAGCC | 9.77 upbm affinity estimate (log intensity, higher = more binding, comparable within an allelic series)
CGGGCTCC | 9.29 upbm affinity estimate (log intensity, higher = more binding, comparable within an allelic series)

Target: MSX2 (Homo sapiens, UniProt P35548 130-214)
Assay: PBM; 200 nM protein, PBS
Conditions: dsDNA, one strand shown

MSX2, sequence (P35548 130-214): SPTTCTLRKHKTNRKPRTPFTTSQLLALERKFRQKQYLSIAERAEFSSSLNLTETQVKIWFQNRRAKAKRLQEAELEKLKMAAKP

Sequence | binding signal
AATTAGCT | 13.3 upbm affinity estimate (log intensity, higher = more binding, comparable within an allelic series)
CTAATTGC | 14 upbm affinity estimate (log intensity, higher = more binding, comparable within an allelic series)
CGGGCTCC | 8.79 upbm affinity estimate (log intensity, higher = more binding, comparable within an allelic series)

Target: ALX3 (Homo sapiens, UniProt O95076 139-225)
Assay: PBM; 200 nM protein, PBS
Conditions: dsDNA, one strand shown

ALX3 (Homo sapiens, UniProt O95076 139-225), sequence (O95076 139-225): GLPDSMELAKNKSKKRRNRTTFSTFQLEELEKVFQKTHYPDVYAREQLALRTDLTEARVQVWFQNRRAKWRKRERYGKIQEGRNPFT

Sequence | binding signal
AATTAGCT | 12.2 upbm affinity estimate (log intensity, higher = more binding, comparable within an allelic series)
CTAATTGC | 12.3 upbm affinity estimate (log intensity, higher = more binding, comparable within an allelic series)
CGGGCTCC | 7.17 upbm affinity estimate (log intensity, higher = more binding, comparable within an allelic series)

Target: T3, NKX2-4 (Homo sapiens, UniProt Q9H2Z4 175-261, R246Q)
T3 sequence: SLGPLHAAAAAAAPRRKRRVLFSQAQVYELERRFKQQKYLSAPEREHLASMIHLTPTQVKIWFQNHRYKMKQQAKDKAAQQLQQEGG
Assay: PBM; 200 nM protein, PBS
Conditions: dsDNA, one strand shown

Sequence | binding signal
AAGTGGAG | 12.8 upbm affinity estimate (log intensity, higher = more binding, comparable within an allelic series)
CTTAAGTA | 13.1 upbm affinity estimate (log intensity, higher = more binding, comparable within an allelic series)
CACTTTAA | 13 upbm affinity estimate (log intensity, higher = more binding, comparable within an allelic series)
CACTTAAC | 13.1 upbm affinity estimate (log intensity, higher = more binding, comparable within an allelic series)
GTACTTAA | 13.3 upbm affinity estimate (log intensity, higher = more binding, comparable within an allelic series)
AATAAGTG | 12.9 upbm affinity estimate (log intensity, higher = more binding, comparable within an allelic series)
ACCACTTA | 13.2 upbm affinity estimate (log intensity, higher = more binding, comparable within an allelic series)
CACTTATA | 13.2 upbm affinity estimate (log intensity, higher = more binding, comparable within an allelic series)
CCGGAGCC | 9.5 upbm affinity estimate (log intensity, higher = more binding, comparable within an allelic series)
ACACTTAT | 13.1 upbm affinity estimate (log intensity, higher = more binding, comparable within an allelic series)
CTACTTAA | 13 upbm affinity estimate (log intensity, higher = more binding, comparable within an allelic series)
CCACTTTA | 13.1 upbm affinity estimate (log intensity, higher = more binding, comparable within an allelic series)
ATCAAGTG | 13.1 upbm affinity estimate (log intensity, higher = more binding, comparable within an allelic series)
CCAGGCCG | 9.57 upbm affinity estimate (log intensity, higher = more binding, comparable within an allelic series)
ATAAGTAC | 13.1 upbm affinity estimate (log intensity, higher = more binding, comparable within an allelic series)
AAGTACCT | 12.9 upbm affinity estimate (log intensity, higher = more binding, comparable within an allelic series)
AAGCACTT | 13.1 upbm affinity estimate (log intensity, higher = more binding, comparable within an allelic series)
GCACTTAA | 13.2 upbm affinity estimate (log intensity, higher = more binding, comparable within an allelic series)
GCCACTTA | 13.2 upbm affinity estimate (log intensity, higher = more binding, comparable within an allelic series)

Target: T4, PAX4 (Homo sapiens, UniProt O43316 9-242, F177Y)
T4 sequence: T1 sequence with F169Y, Q192R
Assay: PBM; 200 nM protein, PBS
Conditions: dsDNA, one strand shown

Sequence | binding signal
AATTAGCT | 10.9 upbm affinity estimate (log intensity, higher = more binding, comparable within an allelic series)
ACGGCTGG | 9.33 upbm affinity estimate (log intensity, higher = more binding, comparable within an allelic series)
ACCCGGGC | 9.24 upbm affinity estimate (log intensity, higher = more binding, comparable within an allelic series)
CGGGCTCC | 8.93 upbm affinity estimate (log intensity, higher = more binding, comparable within an allelic series)

Target: PROP1 (Homo sapiens, UniProt O75360 56-141)
Assay: PBM; 200 nM protein, PBS
Conditions: dsDNA, one strand shown

PROP1 (Homo sapiens, UniProt O75360 56-141), sequence (O75360 56-141): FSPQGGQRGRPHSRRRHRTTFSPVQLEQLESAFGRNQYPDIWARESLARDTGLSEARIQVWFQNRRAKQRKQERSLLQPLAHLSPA

Sequence | binding signal
AATTAGCT | 11 upbm affinity estimate (log intensity, higher = more binding, comparable within an allelic series)
CCCGGCGG | 6.68 upbm affinity estimate (log intensity, higher = more binding, comparable within an allelic series)
CTAATTGC | 11.2 upbm affinity estimate (log intensity, higher = more binding, comparable within an allelic series)
ACGGCTGG | 6.59 upbm affinity estimate (log intensity, higher = more binding, comparable within an allelic series)
CTACTTAA | 8.53 upbm affinity estimate (log intensity, higher = more binding, comparable within an allelic series)
CGCCCGAG | 6.84 upbm affinity estimate (log intensity, higher = more binding, comparable within an allelic series)

Target: HESX1 (Homo sapiens, UniProt Q9UBX0 95-180, R109Q)
Assay: PBM; 200 nM protein, PBS
Conditions: dsDNA, one strand shown

HESX1 (Homo sapiens, UniProt Q9UBX0 95-180, R109Q), sequence (Q9UBX0 95-180 R109Q): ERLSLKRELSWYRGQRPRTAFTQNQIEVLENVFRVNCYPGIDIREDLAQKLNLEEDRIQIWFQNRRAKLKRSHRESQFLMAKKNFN

Sequence | binding signal
AATTAGCT | 8.93 upbm affinity estimate (log intensity, higher = more binding, comparable within an allelic series)
CTAATTGC | 8.98 upbm affinity estimate (log intensity, higher = more binding, comparable within an allelic series)
CTTCCGTC | 6.56 upbm affinity estimate (log intensity, higher = more binding, comparable within an allelic series)
CCGCGTCG | 6.5 upbm affinity estimate (log intensity, higher = more binding, comparable within an allelic series)
CCAGCGCG | 6.45 upbm affinity estimate (log intensity, higher = more binding, comparable within an allelic series)

Target: PROP1 (Homo sapiens, UniProt O75360 56-141, R99H)
Assay: PBM; 200 nM protein, PBS
Conditions: dsDNA, one strand shown

PROP1 (Homo sapiens, UniProt O75360 56-141, R99H), sequence (O75360 56-141 R99H): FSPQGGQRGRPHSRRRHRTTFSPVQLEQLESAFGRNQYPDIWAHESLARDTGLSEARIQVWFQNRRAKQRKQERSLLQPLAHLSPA

Sequence | binding signal
AATTAGCT | 10.9 upbm affinity estimate (log intensity, higher = more binding, comparable within an allelic series)
CCCGGCGG | 6.68 upbm affinity estimate (log intensity, higher = more binding, comparable within an allelic series)
CTAATTGC | 11.5 upbm affinity estimate (log intensity, higher = more binding, comparable within an allelic series)
ACGGCTGG | 6.78 upbm affinity estimate (log intensity, higher = more binding, comparable within an allelic series)
CTACTTAA | 8.11 upbm affinity estimate (log intensity, higher = more binding, comparable within an allelic series)
CGCCCGAG | 6.77 upbm affinity estimate (log intensity, higher = more binding, comparable within an allelic series)

Target: VAX1 (Homo sapiens, UniProt Q5SQQ9 86-172)
Assay: PBM; 200 nM protein, PBS
Conditions: dsDNA, one strand shown

VAX1, sequence (Q5SQQ9 86-172): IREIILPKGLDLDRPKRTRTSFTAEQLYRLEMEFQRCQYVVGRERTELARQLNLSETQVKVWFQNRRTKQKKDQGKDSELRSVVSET

Sequence | binding signal
ACGGCGGC | 7.01 upbm affinity estimate (log intensity, higher = more binding, comparable within an allelic series)
CTAATTGC | 13 upbm affinity estimate (log intensity, higher = more binding, comparable within an allelic series)
CGGGCTCC | 6.15 upbm affinity estimate (log intensity, higher = more binding, comparable within an allelic series)

Target: ALX3 (Homo sapiens, UniProt O95076 139-225, L168Q)
Assay: PBM; 200 nM protein, PBS
Conditions: dsDNA, one strand shown

ALX3 (Homo sapiens, UniProt O95076 139-225, L168Q), sequence (O95076 139-225 L168Q): as the sequence (O95076 139-225) above, with L30Q counted along it

Sequence | binding signal
AATTAGCT | 10.3 upbm affinity estimate (log intensity, higher = more binding, comparable within an allelic series)
CTAATTGC | 10.3 upbm affinity estimate (log intensity, higher = more binding, comparable within an allelic series)
CGGGCTCC | 7.45 upbm affinity estimate (log intensity, higher = more binding, comparable within an allelic series)

Target: HESX1 (Homo sapiens, UniProt Q9UBX0 95-180, P111T)
Assay: PBM; 200 nM protein, PBS
Conditions: dsDNA, one strand shown

HESX1 (Homo sapiens, UniProt Q9UBX0 95-180, P111T), sequence (Q9UBX0 95-180 P111T): as the sequence (Q9UBX0 95-180 R109Q) above, with Q15R, P17T counted along it

Sequence | binding signal
AATTAGCT | 10.4 upbm affinity estimate (log intensity, higher = more binding, comparable within an allelic series)
CTAATTGC | 10.9 upbm affinity estimate (log intensity, higher = more binding, comparable within an allelic series)
CTTCCGTC | 6.55 upbm affinity estimate (log intensity, higher = more binding, comparable within an allelic series)
CCGCGTCG | 6.49 upbm affinity estimate (log intensity, higher = more binding, comparable within an allelic series)
CCAGCGCG | 6.49 upbm affinity estimate (log intensity, higher = more binding, comparable within an allelic series)

Target: HOXB9 (Homo sapiens, UniProt P17482 171-250, R186Q)
Assay: PBM; 200 nM protein, PBS
Conditions: dsDNA, one strand shown

HOXB9, sequence (P17482 171-250 R186Q): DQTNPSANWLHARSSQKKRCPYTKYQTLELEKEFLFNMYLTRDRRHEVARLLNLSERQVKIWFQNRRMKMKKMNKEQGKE

Sequence | binding signal
CACTTATA | 10.2 upbm affinity estimate (log intensity, higher = more binding, comparable within an allelic series)
CGGGCTCC | 7.82 upbm affinity estimate (log intensity, higher = more binding, comparable within an allelic series)
